Measurements as given in PubChem BioAssay (NCATS).
Inconclusive results are not listed. Entries that show only a call come without a potency. Active and inactive are the calls of the source. The call rests on the fitted dose curve; in most records, active means well fitted cell-killing curve with a large enough effect; inconclusive means small, poorly fitted or top-dose-only effect; inactive means no such curve, though single readings can be large or run the other way.

Assay: qHTS of pediatric cancer cell lines to identify multiple opportunities for drug repurposing: Primary screen for MG 63 (6-TG R) cells (AID 1347105); further: nearly all actives have a fitted effect of over 50% in size
Conditions: MG 63 (6-TG R) viability, CellTiter-Glo, 48 h; series mostly up to 46 µM
Text: Drug repurposing or repositioning has been offered as a strategy for drug development in oncology programs. This approach has special potential for childhood cancers and other rare or orphan diseases, where the expected return on new drug development has been a disincentive to pharmaceuticals. […] In this project we exploit the poly-pharmacology of drugs to discover new indications via phenotypic screening of a panel of 19 well-characterized cell lines derived from solid tumors seen in children and adolescents. The goal is to identify approved drugs with previously unrecognized anticancer properties that has the potential to reveal new mechanisms and biological processes involved in carcinogenesis or drug resistance. We employed a titration-based paradigm (quantitative high-throughput screening or qHTS), where all compounds were tested at multiple concentrations for their effect on cell viability. Concentration-response curves (CRCs) were derived directly from the primary screen, and both potency and efficacy values were used to identify compounds with robust bioactivity profiles. We screened the NIH Chemical Genomics Center (NCGC) Pharmaceutical Collection (NPC) and Mechanism Interrogation Plate (MIPE) small molecule collections of approved and investigational compounds against these cell lines; and measured metabolically active cells after 48 hours of compound treatment as a proxy for cell viability. […] Assay Submitter: Nathalia J. Martinez, National Center for Advancing Translational Sciences, National Institutes of Health, Rockville, MD, USA; email: natalia.martinez@nih.gov Shen, M et al. Quantitative high-throughput phenotypic screening of pediatric cancer cell lines identifies multiple opportunities for drug repurposing. Oncotarget 2017 Dec 19;9(4):4758-4772. PMID 29435139.
The cells were obtained from University of North Carolina (UNC), Pediatric Preclinical Testing Program (PPT), and Coriell Institute (CI). qHTS cell viability assay: Cells were assayed in growth media at a density of 500-1,000 cells/well. Five microliters of cells were dispensed into 1,536-well, white, solid-bottom, TC-treated plates (Greiner Bio One) using a multidrop dispenser and incubated at 37 degrees C, 5% CO2, under a humidified atmosphere for 5 hours. Twenty-three nanoliters of compounds and controls (neutral control DMSO or positive control bortezomib at final concentration of 2.3 µM) were subsequently transferred by Kalypsys pintool. For primary screens, the MIPE collection was tested at 11-point dilutions (final concentrations range from 0.78 nM to 46 µM) and the NPC collection at 8-point dilutions (final concentrations range from 0.59 nM to 46 µM). Compounds tested in follow-up screens were assayed at 11-point dilutions. Cells were incubated for 48 hours, followed by addition of 3 µL of CellTiter-Glo (Promega). After a 15 min incubation at room temperature, samples were analyzed for luminescence intensity using a ViewLux High-throughput CCD imager equipped with clear filters.
Potency means the concentration at half of the fitted maximal effect.

| SMILES | Potency |
| --- | --- |
| CN1CCC(N(Cc2ccccc2)c2ccccc2)CC1 | inactive |
| CC1Sc2c(C(=O)O)c(=O)c3cc(F)c(N4CCNCC4)cc3n21 (stereo not given) | inactive |
| C[C@@H]1CN(C2CCC(C#N)(c3ccc(F)cc3)CC2)CC[C@]1(C(=O)O)c1ccccc1 (stereo not given in full) | inactive |
| OC(O)C(Cl)(Cl)Cl | inactive |
| O=C1NCN(c2ccccc2)C12CCN(CCCOc1ccc(F)cc1)CC2 | inactive |
| NC1(c2ccccc2)CCCCC1 | inactive |
| CCOC(=O)NC(C)(C)Cc1ccc(Cl)cc1 | inactive |
| CN1C(=O)CN=C(c2ccccc2)c2cc([N+](=O)[O-])ccc21 | inactive |
| CN(C)C(=O)Oc1cc(OC(=O)N(C)C)cc(C(O)CNC(C)(C)C)c1 (stereo not given) | inactive |
| CCS(=O)(=O)C(C)(C)S(=O)(=O)CC | inactive |
| CCc1cc(OC)c(C[C@H](C)N)cc1OC | inactive |
| O=C(NC(=O)c1c(F)cccc1F)Nc1cc(Cl)c(OC(F)(F)C(F)C(F)(F)F)cc1Cl (stereo not given) | inactive |
| COC(=O)C1=CCCN(C)C1 | inactive |
| CC#C[C@]1(O)CC[C@H]2[C@@H]3C[C@H](C)C4=CC(=O)CC[C@]4(C)[C@H]3CC[C@@]21C | inactive |
| NC(=O)OCCCc1ccccc1 | inactive |
| CNC(C)Cc1ccccc1OC (stereo not given) | inactive |
| Nc1ccccc1C(=O)OCC(O)CO (stereo not given) | inactive |
| O=C(CBr)Nc1ccc(Cl)cc1C(=O)c1ccccc1F | inactive |
| CN(C)CCc1c[nH]c2ccc(O)cc12 | inactive |
| O=c1n(Cl)c(=O)n(Cl)c(=O)n1Cl | inactive |

| SMILES | Potency |
| --- | --- |
| c1ccc2nc(N3CCNCC3)ccc2c1 | inactive |
| c1ccc2c(c1)Sc1ccccc1N2CC1CN2CCC1CC2 (stereo not given) | 21.1 µM (active) |
| Clc1ccc(C(OCCN2CCCCC2)c2ccccc2)cc1 (stereo not given) | inactive |
| CNC(C)Cc1ccc2c(c1)OCO2 (stereo not given) | inactive |
| CN1C(=O)CN=C(c2ccccc2)c2cc(Cl)ccc21 | inactive |
| CCC1(c2ccccc2)CCC(=O)NC1=O (stereo not given) | inactive |
| Nc1ccc(N)cc1 | inactive |
| CC(Cc1ccccc1)NCc1ccccc1Cl (stereo not given) | inactive |
| C#C[C@]1(O)CC[C@H]2[C@@H]3CCC4=CC(=O)CCC4=C3C=C[C@@]21CC | inactive |
| CCN(CC)Cc1nccn1-c1ccc([N+](=O)[O-])cc1C(=O)c1ccccc1Cl | inactive |
| COc1cc(N)c(Cl)cc1C(=O)NC1CN2CCC1CC2 (stereo not given) | inactive |
| O=C(CCCN1CCC(n2c(=O)[nH]c3ccccc32)CC1)c1ccc(F)cc1 | inactive |
| CCOC(=O)c1ncn2c1CN(C)C(=O)c1c(I)cccc1-2 | inactive |
| CCN(CC)C(C)C(=O)c1ccccc1 (stereo not given) | inactive |
| CCCN(CCC)CCc1c[nH]c2ccccc12 | inactive |
| COP(=O)(OC)OC=C(Cl)Cl | inactive |
| C=CC[C@]1(O)CC[C@H]2[C@@H]3CCC4=CC(=O)CCC4=C3C=C[C@@]21C | inactive |
| C[C@H]1CNCCc2ccc(Cl)cc21 | inactive |
| C[C@]12CC[C@H]3[C@@H](CCC4=CC(=O)CC[C@@H]43)[C@@H]1CC[C@@H]2O | inactive |
| ClC1=C(Cl)C2(Cl)C(CBr)CC1(Cl)C2(Cl)Cl (stereo not given) | inactive |
